From PubChem BioAssay (NCATS) come the findings set out here.

The structures appear in SMILES notation. Inconclusive results are not listed. Where a call stands in place of a potency, no number is given. Active and inactive are the calls of the source. The call rests on the fitted dose curve; in most records, active means well fitted activation curve with a large enough effect; inconclusive means small, poorly fitted or top-dose-only effect; inactive means no such curve, though single readings can be large or run the other way.
Potency means the concentration at half of the fitted maximal effect.

The target in the assay is Rap guanine nucleotide exchange factor 3 (Homo sapiens) (UniProt O95398). The assay is described as follows: Confirmatory qHTS for agonist of cAMP-regulated guanine nucleotide exchange factor 3 (EPAC1) (AID 1645881). Further: nearly all actives have a fitted effect of over 75% in size.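 On activation: EPAC1 catalysed release of BODIPY-GDP from Rap1B seen as fluorescence loss.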 The following applies: EPAC1 Rap1B BODIPY-GDP exchange fluorescence; series mostly up to 154 µM. (In qHTS, concentration-response curves come from the screen itself.)
Sequence of Rap guanine nucleotide exchange factor 3 (Homo sapiens) (O95398 whole entry, looked up): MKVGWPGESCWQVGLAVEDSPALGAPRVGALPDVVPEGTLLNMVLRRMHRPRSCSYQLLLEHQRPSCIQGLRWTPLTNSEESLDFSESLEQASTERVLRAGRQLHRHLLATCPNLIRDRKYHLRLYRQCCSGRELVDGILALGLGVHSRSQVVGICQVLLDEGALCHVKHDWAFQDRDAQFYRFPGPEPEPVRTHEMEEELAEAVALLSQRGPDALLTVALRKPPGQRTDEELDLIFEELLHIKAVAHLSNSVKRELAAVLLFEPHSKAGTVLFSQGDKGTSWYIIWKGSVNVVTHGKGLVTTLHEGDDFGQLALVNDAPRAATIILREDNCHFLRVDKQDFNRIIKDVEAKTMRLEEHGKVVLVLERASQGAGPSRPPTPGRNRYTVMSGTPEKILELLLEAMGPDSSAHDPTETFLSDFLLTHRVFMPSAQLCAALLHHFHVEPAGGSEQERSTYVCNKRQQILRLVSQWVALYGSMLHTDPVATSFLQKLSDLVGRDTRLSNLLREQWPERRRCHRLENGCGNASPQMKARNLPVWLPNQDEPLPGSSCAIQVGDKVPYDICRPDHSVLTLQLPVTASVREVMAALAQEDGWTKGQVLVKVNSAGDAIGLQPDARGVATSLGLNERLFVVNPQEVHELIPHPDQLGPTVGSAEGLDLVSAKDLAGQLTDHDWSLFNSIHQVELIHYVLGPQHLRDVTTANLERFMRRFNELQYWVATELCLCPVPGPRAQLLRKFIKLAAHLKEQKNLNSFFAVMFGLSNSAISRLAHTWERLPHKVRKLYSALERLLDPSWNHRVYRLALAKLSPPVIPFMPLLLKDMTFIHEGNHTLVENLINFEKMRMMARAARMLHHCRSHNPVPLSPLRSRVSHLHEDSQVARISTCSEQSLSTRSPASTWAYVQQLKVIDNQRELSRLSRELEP
Regarding `C=CCSc1nc2ccccc2c(=O)n1Cc1ccccc1`, the Potency entry is “inactive”.

As to `c1ccc(CNc2c(-c3cccc(SC4CCCCC4)c3)nc3ccccn23)cc1`, the Potency result was “inactive”.

`COC(=O)c1ccc2nc(-c3ccc(OC)c(OC)c3)c(CC3CCCCC3)n2c1`: the Potency result was “inactive”.

For `COc1ccc(N2C(=O)CSC2c2ccccc2F)c(OC)c1` (stereo not drawn), the Potency result is “inactive”.

Turning to `O=C1[C@H]2CCC=C[C@H]2[C@H](c2ccccc2Br)N1Cc1ccccc1`, the Potency result was “inactive”.

With `Fc1cc(F)cc(-c2c(-c3ccccc3)ncc3ccc(F)cc23)c1`, the Potency entry was “inactive”.

Consider `Cc1ccc(C2N(c3cccc(Cl)c3)C(=O)N3CCCN23)cc1` (stereo not drawn), for which the Potency entry is “inactive”.

Regarding `O=C(O)c1cc(Nc2cc(Cl)c3nonc3c2[N+](=O)[O-])ccc1O`, the Potency result was “inactive”.

Regarding `COc1ccc(S(=O)(=O)N2CCCC2)c(Cl)c1Cl`, the Potency result was “inactive”.

Turning to `O=C(O)CCCN1C(=O)/C(=C/c2cn(-c3ccccc3)nc2-c2cccs2)SC1=S`, the Potency was 112 µM (active).

Regarding `COc1cc2cc3c4c(cc(OC)c(OC)c4c2cc1OC)CCN3C`, the Potency result was “inactive”.

Regarding `COC(=O)c1ccc2nc(-c3cccc(Br)c3)c(Cc3ccsc3)n2c1`, the Potency entry is “inactive”.

`CCCCC1=C(C(=O)OCC)C(C(=O)OCC)Oc2ccccc21` (stereo not drawn): the Potency result is “inactive”.
